High-throughput results from PubChem.
A selection: hits, their analogues and other compounds. The true share with any hit is near 0.43%.
aGlu spleen mod: inhibits or activates alpha-glucosidase in human spleen homogenate; human spleen homogenate, 4-MU-alpha-glucoside fluorescence; Potency, µM (titrated, usually from 79.9 µM), without a hit: at the top dose activity change, negative = inhibition, usual class: inhibitors; 240,000 tested, 0.006% active; AID 2112;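 note: potency is the fitted concentration of half-maximal effect; 0% = enzyme with vehicle and -100% = no enzyme basal signal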
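Human spleen homogenate (1 ug) incubated with compounds and 1 mM 4-methylumbelliferyl-alpha-D-glucopyranoside in pH 5.0 citrate/phosphate buffer, 37 C, 40 min. Stopped at pH 10; 4-MU fluorescence (Ex 365/Em 440 nm); AC50 by Hill fit.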
aGal spleen mod: inhibitors or activators of human alpha-galactosidase in spleen homogenate. human spleen homogenate, 4MU-alpha-Gal fluorescence, 40 min. Potency, µM (highest dose often 80 µM), without a hit: at the top dose activity change, negative = inhibition, hits mostly inhibitors. 240,000 tested, 0.008% active;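 note: potency is the fitted concentration of half-maximal effect; 0% = enzyme with vehicle and -100% = no enzyme basal signal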
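qHTS titration in buffer at pH 5.0. Alpha-galactosidase activity in spleen homogenate was measured via 4-methylumbelliferone release from 1 mM fluorogenic substrate after 40 min at 37C and a pH 10 stop. AC50 came from Hill fits of control-normalized data.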
GAA glycogen: alters human alpha-glucosidase cleavage of glycogen. recombinant GAA, glycogen substrate, Amplex Red glucose oxidase fluorescence. Potency, µM (series often up to 76.4 µM), for the others: top-dose activity change, negative = inhibition, actives largely listed as inhibitors. 300,000 tested, 0.38% active. AID 2100;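 note: potency is the fitted concentration of half-maximal effect; 0% = full enzyme reaction and -100% = no-enzyme basal signal; the screen sought inhibitors and activators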
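qHTS, 1536-well; enzyme 4 nM final; cpd up to 77 uM; substrate bovine liver glycogen 30 ug; 50 mM citrate/phosphate pH 5.0, 0.01% Tween-20; 37 C, 40 min; Amplex Red detection 45 min RT; Hill fit → AC50.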
GLA inh pH 4.5: inhibitors of human alpha-galactosidase A at pH 4.5 | activity change, negative = inhibition, % at 105 µM | purified enzyme, 4-MU-alpha-Gal fluorescence, pH 4.5 | AID 1467 | 230,000 tested, under 10 active;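 note: 0% = full activity with enzyme and -100% = basal without enzyme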
Target sequence (P06280 whole entry, looked up): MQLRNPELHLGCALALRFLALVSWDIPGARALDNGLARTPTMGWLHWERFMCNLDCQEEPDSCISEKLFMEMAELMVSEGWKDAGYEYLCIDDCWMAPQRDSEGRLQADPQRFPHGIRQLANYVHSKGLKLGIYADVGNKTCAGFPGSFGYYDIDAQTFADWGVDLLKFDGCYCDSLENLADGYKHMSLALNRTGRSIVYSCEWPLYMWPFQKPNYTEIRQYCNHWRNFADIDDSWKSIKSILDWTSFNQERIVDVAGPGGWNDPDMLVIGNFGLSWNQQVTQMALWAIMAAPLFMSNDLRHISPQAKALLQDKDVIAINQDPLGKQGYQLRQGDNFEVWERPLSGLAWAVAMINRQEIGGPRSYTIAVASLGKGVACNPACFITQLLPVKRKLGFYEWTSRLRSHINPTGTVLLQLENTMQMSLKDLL
N370S GC: inhibits or activates N370S mutant glucocerebrosidase; N370S GC spleen homogenate, 4MU-glucoside fluorescence; Potency, µM (series often up to 59.4 µM), inactives show top-dose activity change, negative = inhibition, hits mostly inhibitors; AID 2101; P04062; 330,000 tested, 0.092% active;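 note: potency is the fitted concentration of half-maximal effect; 0% = full enzyme activity and -100% = no enzyme basal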
GAA inhib: alpha-glucosidase (human) inhibition; P10253; purified human GAA, 4-MU-alpha-glucoside fluorescence; Potency, µM (titrated, usually from 76.9 µM), inactives show at the top dose activity change, negative = inhibition, actives largely listed as inhibitors; 200,000 tested, 0.005% active; AID 1466;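 note: potency is the fitted concentration of half-maximal effect; plate controls were uninhibited enzyme wells for no effect and no-enzyme background for full effect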
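Compounds are titrated up to 77 uM against 4 nM human enzyme. Substrate 4-methylumbelliferyl-alpha-D-pyranoside (400 uM) reacts 20 min at room temperature in pH 5.0 buffer; liberated 4-methylumbelliferone is read at 440 nm.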
The depositor's hits bear a star; ? = inconclusive; nt = no result given; ! = not active in a repeat; [ ] = another dose, or the depositor's remark. Calls come from the whole dose curve; as a rule, active = well fitted curve in the direction sought with a large enough effect; inconclusive = small, poorly fitted or top-dose-only effect, or another doubt; inactive = no such curve, though single readings can be large; an effect the other way counts as inactive or inconclusive.

SMILES	aGlu spleen mod	aGal spleen mod	GAA glycogen	GLA inh pH 4.5	N370S GC	GAA inhib
CSc1ccc2c(c1)C(N1CCN(C)CC1)Cc1ccccc1S2 (centres undefined)	5%	17%	7%	-5	18µM*!	nt
O=c1ccc2cc3ccoc3cc2o1	14%	-10%	-6%[76.3 µM]	-3	4%	nt
O=C(CN1CCN(S(=O)(=O)c2ccc(F)cc2)CC1)c1ccc(O)c(O)c1	-10%	-7%	10%	-12	?	?
Cc1cc(C)cc(Nc2nc3c(S(=O)(=O)c4cccc(Cl)c4)nnn3c3ccsc23)c1	nt	nt	40µM*	nt	nt	nt
COCCn1c(NC(=S)NC(=O)C2CC2)cc(=O)[nH]c1=O	7%	4%	31µM*	10	-2%	6%
COc1cc(/C=N/Nc2nn3cnnc3c3ccccc23)ccc1O	6%	11%	18µM*	-15	-6%	-10%
O=C(Nc1ccccc1)Nc1ccc2ocnc2c1	3%	6%	-13%	-4	1%	0%
Cc1c(NC(C)c2cc(Cl)ccc2O)c(=O)n(-c2ccccc2)n1C (centres undefined)	1%	7%	11µM*	1	0%[12.8 µM]	-7%
C(=N\Nc1nc2ccccc2[nH]1)/c1cccc2cccnc12	-6%	0%	35µM*	2	-29%	-13%
O=C(O)Cc1ccc2ocnc2c1	-6%	4%	22µM*	-1	-2%	2%
Cc1ccc(C(=S)N2CCN(Cc3ccccc3)CC2)cc1	-2%	-4%	-3%	-8	13%	-3%
CCOC(=O)N1CCc2c(sc(N)c2C#N)C1	-2%	-2%	?	6	13%	nt
CN(C)c1ccc(N2C(=O)CC(Nc3ccc(N4CCOCC4)cc3)C2=O)cc1 (centres undefined)	-2%	-4%	?	-10	-2%	0%
FC(F)(F)C(F)(F)C(F)(F)c1nnc2ccc(N3CCOCC3)nn12	-12%	3%	2%	-13	20%	-1%
COc1ccc(C(O)(C(=O)NNc2ccc(C)cc2)c2cccs2)cc1 (centres undefined)	1%	-1%	20µM*	1	9%	-2%
CC[C@H](C)[C@H](NC(=O)[C@H](CC(=O)O)NC(=O)[C@H](CC(C)C)NC(=O)[C@H](Cc1cnc[nH]1)NC(=O)[C@H](C)NC(=O)[C@H](Cc1ccccc1)NC(=O)[C@H](Cc1ccc(O)cc1)NC(=O)[C@@H](NC(=O)[C@H](C)NC(=O)[C@H](CCC(=O)O)NC(=O)[C@H](CCCCN)NC(=O)[C@H](CC(=O)O)NC(=O)[C@H](CCSC)NC(=O)[C@H](CC(C)C)NC(C)=O)C(C)C)C(=O)N[C@H](C(=O)N[C@@H](Cc1c[nH]c2ccccc12)C(=O)O)[C@@H](C)CC	-13%	-2%	nt	nt	-5%	nt
CC(C)=CCc1c(O)cc(O)c2c1O[C@H](c1ccccc1)CC2=O	-6%	3%	nt	-5	-2%	nt
O=C1OCC(CO)(CO)N=C1NNc1ccccc1Cl	-8%	-2%	28µM*	2	7%	-7%
CN1CCN(Cc2nc3ccccc3c(=O)n2Cc2nc(-c3cccc([N+](=O)[O-])c3)cs2)CC1	-5%	-7%	15%	8	6%	-1%
